VACV Venus inh = vaccinia inhibition (Venus reporter); Vaccinia virus Venus reporter expression, fluorescence; Potency, µM (titrated, usually from 36.5 µM), for the others: at the highest dose activity change, negative = inhibition, hits mostly inhibitors; 330,000 compounds, 0.46% hits; AID 720580; calls by dose curve; tested in A549 cells; note: potency is the fitted concentration of half-maximal effect; nearly all actives have a fitted effect of over 30% in size
HCV inh = blocks hepatitis C virus. Huh7.5.1 HCVcc-Cre infection, luciferase reporter, 44 h. Potency, µM (titrated, usually from 41.8 µM), for the others: top-dose activity change, negative = inhibition, usual class: inhibitors. 340,000 compounds, 3.4% hits; active = well fitted inhibition curve with a large enough effect; inconclusive = small, poorly fitted or top-dose-only effect, or another doubt; inactive = no such curve, though single readings can be large or run the other way; note: potency is the fitted concentration of half-maximal effect
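Compounds are dispensed onto cells plated 4 h earlier at 1,000 per well, with HCVcc-Cre virus (about 0.5 moi) added next. Following 44 h of culture, luminescent signal is measured for 15 sec after 15 min with substrate at room temperature.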
HCMV antiviral = blocks human cytomegalovirus replication; HFF cells, HCMV-luciferase reporter, 72 h; stronger effect = lower value; activity change, negative = inhibition, % at 57.5 µM; 410,000 compounds, 4.5% hits; AID 1259415; in the data active = activity change below about -60%; inconclusive = no clear call, values can overlap the other calls; inactive = above about -39%
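Steps: HFFs plated, 16 h 37C; compounds added; HCMV-luciferase added to MOI 1 PFU/cell; 72 h 37C; OneGlo reagent, 5 min room temperature; luminescence read, normalized to controls.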
Vaccinia mCherry = vaccinia inhibition (mCherry reporter); 310,000 compounds, 0.63% hits; Vaccinia virus mCherry reporter infection, fluorescence; Potency, µM (titrated, usually from 36.5 µM), without a hit: top-dose activity change, negative = inhibition, actives largely listed as inhibitors; calls by dose curve; tested in A549 cells; note: potency is the fitted concentration of half-maximal effect; nearly all actives have a fitted effect of over 35% in size
LASV entry inh = inhibitors of Lassa virus binding or cell entry; Potency, µM (highest dose often 37.9 µM), for inactives: top-dose activity change, negative = inhibition, hits mostly inhibitors; 300,000 compounds, 1.2% hits; Lassa virus pseudotype entry inhibition, cell reporter; calls by dose curve; tested in HEK293 cells; note: potency is the fitted concentration of half-maximal effect; nearly all actives have a fitted effect of over 50% in size
MARV entry inh = inhibitors of Marburg virus binding or cell entry | Marburg virus pseudotyped entry inhibition, cell reporter | Potency, µM (doses to about 37.8 µM), for the others: at the top dose activity change, negative = inhibition, usual class: inhibitors | 300,000 compounds, 1.8% hits | AID 540276; calls by dose curve; tested in HEK293 cells; note: potency is the fitted concentration of half-maximal effect
Active calls of the source: *; i = inactive; u = inconclusive; x = no result shown; + = active, no number; [ ] = remark or other dose. Most compounds without a hit are left out; they make up all but 7.8% or so of the library. % is set by controls: 0 for no effect and ±100 for the full control effect.

SMILES	VACV Venus inh	HCV inh	HCMV antiviral	Vaccinia mCherry	LASV entry inh	MARV entry inh
Cc1ccc(/C(C#N)=C\c2cn(C)c3ccccc23)cc1	x	6.3µM*	x	x	x	-2%
Cc1ccc2nc(COc3cccc(NC(=O)COc4ccc(F)cc4)c3)cc(=O)n2c1	-11%	x	23	i	u	x
COc1ccc(C=NNC(=S)Nc2ccc(F)cc2)cc1OC	-19%	-6%	-61*	-14%	u	u
Cc1cc(NCCCn2ccnc2)n2ncc(-c3ccccc3)c2n1	u	-22%	x	x	4.5µM*	u
COc1ccc(-c2nc(CN3CCC(C(=O)NCCCN4CCN(c5ccccc5F)CC4)CC3)c(C)o2)cc1OC	-6%[7.34 µM]	x	-104*	-7%[7.34 µM]	u	4.5µM*
CCOC(=O)c1c(NC(=O)CSc2nncs2)sc(C)c1-c1ccccc1	u	u	-64*	u	u	u
C/C(=N\NC(=S)NC(C)C)c1ccc2c(c1)OCCO2	-18%	u	u	u	u	u
COc1ccc(S(=O)(=O)c2c(Nc3ccccc3F)sc(C(=O)c3cccc(OC)c3)c2N)cc1	-29%	x	-36	-17%	u	x
COC(=O)N[C@@H](/C=C/c1ccccc1)[C@@H](C)[N+](=O)[O-]	x	x	x	x	x	2%[14.2 µM]
O=C(CCS(=O)(=O)c1ccc(Br)s1)Nc1cc(C(F)(F)F)cc(C(F)(F)F)c1	u	x	-90*	13µM*	-1%[46.1 µM]	u
O=C(/C=C/c1ccc(S(=O)(=O)N2CCOCC2)cc1)NC(=S)NCCCn1ccnc1	u	22µM*	-82*	-16%	u	u
COc1ccc(-n2nc(C(=O)NCC(=O)Nc3ccccn3)c3ccccc3c2=O)cc1	x	u	17	x	-6%	u
O=C(C1CCCN(S(=O)(=O)c2cccs2)C1)N1CCN(c2ccccc2F)CC1 (stereo not drawn)	-2%	x	-22	-10%	-14%[46.1 µM]	-21%[46.1 µM]
COc1ccc(-n2c(CCNC(=O)c3ccccc3C(F)(F)F)nnc2SC)cc1	22%	x	x	2%	x	x
O=C1N/C(=N/N=C/c2ccccc2O)SC1Cc1ccc(F)cc1 (stereo not drawn)	u	u	-66*	u	u	u
CSc1ccc(/C=N\NC(=O)CNc2ccc(C)cc2)cc1	-18%	10%	10	-22%	1.3µM*	-8%
CN1CCN(c2ccccc2NC(=O)c2ccc(-c3cccc([N+](=O)[O-])c3)o2)CC1	u	5.6µM*	31	i	u	u
Cc1cc(C(=O)CSc2nnc(-c3ccccc3)n2-c2ccccc2)c(C)n1-c1ncn[nH]1	-21%	-11%	18	-24%	-17%	-5%
Cc1nc(SC(C)C(=O)NCC2CCCO2)c2cc(-c3ccccc3)sc2n1 (stereo not drawn)	-2%	4%	-89*	5µM*	0.5µM*	0.63µM*
C[C@H](CO)N1C[C@H](C)[C@@H](CN(C)S(=O)(=O)c2ccccc2F)Oc2ncc(C#Cc3cccnc3)cc2C1=O	-17%	x	-13	u	x	x
Cc1cccc(N2CCN(C(=O)CCC(=O)NNc3nc4ccccc4c4nc(C)nn34)CC2C)c1 (stereo not drawn)	-4%	x	-2	-12%	8%[46.1 µM]	-16%[46.1 µM]
NNC(=O)c1cccc(COc2ccc(Br)cc2)c1	-13%	-10%	57	-25%	u	u
O=Cc1c[nH]c2ccc(NC(=O)OCc3ccccc3)cc12	0%	-2%	-27	-26%	u	13µM*
CCN1C(=NCCCCO)NC(c2cccc(C(F)(F)F)c2)C(C(=O)OC)=C1C (stereo not drawn)	x	x	x	x	x	-19%[14.2 µM]
COc1ccc(CN(C)Cc2c(O)ccc3cc(Br)ccc23)cc1OC	-14%	-4%	-66*	u	4%[46.1 µM]	u
SMILES	VACV Venus inh	HCV inh	HCMV antiviral	Vaccinia mCherry	LASV entry inh	MARV entry inh
COc1cc(NC(=S)N(C)C)c(OC)cc1Cl	0%	12%	u	i	18%[46.1 µM]	-3%[46.1 µM]
O=C(Nc1ccc2c(c1)OCCO2)c1cc2sccc2n1Cc1ccccc1	-20%	11µM*	u	i	u	u
COc1cc(=O)n2c(c1C(=O)N1CCc3ccccc3C1)CCN(Cc1ccc(CO)o1)CC2	-11%	x	x	-12%	x	x
Cc1nn(CCC(=O)NCCc2ccccc2Cl)c(=O)c2nn(-c3ccccc3)c(C)c12	x	-30%	-62*	x	x	x
CCN(CC)CCNC(=O)c1[nH]c2ccc(OCc3ccccc3)cc2c1C	u	10µM*	u	u	u	u
CC(C)NC(=O)c1cn(C2CCC(NC(=O)C(C)(C)C)CC2)nn1 (stereo not drawn)	-5%	x	x	-4%	x	x
CSC1=NC2(CCN(C(=O)NC3CCCCC3)CC2)N=C1c1ccc(C)cc1	-16%	x	16	-17%	-4%[46.1 µM]	x
Nc1n[nH]c(-c2ccccc2[N+](=O)[O-])n1	6%	26%	-96*	-11%	18%	u
COc1cccc(CNC(=O)CCCCCn2c(=O)[nH]c3cc(OC)c(OC)cc3c2=O)c1	0%	x	-31	-7%	-15%[46.1 µM]	-1%[46.1 µM]
O=C(Nc1ccccc1SCC1CSc2nc3ccccc3c(=O)n21)c1cccc(Cl)c1 (stereo not drawn)	-30%	-5%	-96*	x	2.5µM*	u
COc1ccc(S(=O)(=O)Nc2ccc3c(c2)n(C)c(=O)n3C)cc1F	-13%	u	-6	i	-24%[46.1 µM]	-5%[46.1 µM]
Brc1cccc(OCCSc2ncccn2)c1	-1%	-11%	-39	-6%	-18%	u
COc1ccc(-c2ccc3oc(-c4ccc(OC)cc4)c(-c4ccc(OC)cc4)c3c2)cc1	-4%	11%	-8	i	x	x
CC(C)(CC(=O)N1CCN(c2ccc(Cl)cc2)CC1)CC1=NS(=O)(=O)c2ccccc2N1	u	u	u	u	11µM*	u
Cc1cccc(CN2C(=O)N/C(=C/c3ccc(C)s3)C2=O)c1	u	u	2	x	3.2µM*	u
CC(C)(C)c1cc(CCC(=O)NNC(=S)NC(=O)c2ccccc2)cc(C(C)(C)C)c1O	x	2.8µM*	x	x	u	u
Cc1nc(-c2ccc(NC(=O)c3ccccc3)cc2)cs1	x	11µM*	u	x	x	x
COc1cccc(CNC(=O)C(=O)NCC(c2cccs2)S(=O)(=O)c2cccs2)c1 (stereo not drawn)	u	x	-11	u	-13%[46.1 µM]	x

Screening data deposited in PubChem BioAssay by National Center for Advancing Translational Sciences (NCATS).
